Inconclusive results are not listed. The source made the active and inactive calls. The call rests on the fitted dose curve; in most records, active means well fitted inhibition curve with a large enough effect; inconclusive means small, poorly fitted or top-dose-only effect; inactive means flat fitted curve, though single readings scatter. Peptide text beside a SMILES is read from it.
What follows are compounds tested on CP252 (assay: qHTS profiling for inhibitors of Plasmodium falciparum proliferation (AID 504749; further: nearly all actives have a fitted effect of over 60% in size;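 on activity, negative = inhibition: 0% = DMSO vehicle and full inhibition = artemisinin control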)). Settings: P. falciparum in erythrocytes, SYBR Green DNA, 72 h; series mostly up to 12.8 µM; activity, negative = inhibition: at the top concentration.
How it was run: (§1)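 P. falciparum-infected erythrocytes (0.3% parasitemia, 2.5% hematocrit) incubated with compound 72 h at 37 C, 5% CO2. Parasite DNA detected by SYBR Green after lysis, overnight at room temperature; normalised to 0.29 uM artemisinin and DMSO.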
Potency means the concentration at half of the fitted maximal effect.

activity, negative = inhibition, inactive:
CC1CCC(C(C)C)C(=O)C1 (centres undefined) -2.94% [at 28.7 µM]
CC(=O)N[C@H](CC(C)C)C(=O)O 0.702% [at 28.7 µM]
CC(C)C1CCC(C(=O)NC(Cc2ccccc2)C(=O)O)CC1 (centres undefined) -0.821% [at 28.7 µM]
COc1ccc2cc(C(C)CO)ccc2c1 (centres undefined) 7.65% [at 28.7 µM]
CNC1C(OC2C(O[C@@H]3C(O)C(O)[C@@H](N=C(N)N)C(O)C3N=C(N)N)OC(C)[C@@]2(O)CO)OC(CO)C(O)C1O (some centres undefined) 0.416% [at 28.7 µM]
CC1C2CCC3C4CC=C5CC(N(C)C)CC[C@@]5(C)C4CC[C@@]32CN1C (some centres undefined) -4.83% [at 28.7 µM]
C[C@]12C=CC(=O)C=C1CCC1C2C(O)C[C@]2(C)C1CC[C@]2(O)C(=O)CO (some centres undefined) 9.35% [at 28.7 µM]
COc1ccc2c(c1)N(C[C@@H](C)CN(C)C)c1ccccc1S2 -8.17%
CCOC(=O)C1=CC(OC(CC)CC)C(NC(C)=O)C(N)C1 (centres undefined) 0.569% [at 28.7 µM]
CN(C)CCc1c[nH]c2ccc(CC3COC(=O)N3)cc12 (centres undefined) -4.94% [at 28.7 µM]
NCC1CCC(N)C(O[C@@H]2C(O)[C@H](O[C@H]3OC(CO)C(O)C(N)C3O)[C@@H](N)C[C@H]2N)O1 (some centres undefined) 5.58% [at 28.7 µM]
OCC1O[C@H](OC2C(CO)O[C@@](O)(CO)C2O)C(O)C(O)C1O (some centres undefined) 6.51% [at 28.7 µM]
CC1(C)OC2CO[C@]3(COS(N)(=O)=O)OC(C)(C)OC3C2O1 (some centres undefined) 4.05% [at 28.7 µM]
CC(=O)OC1CCC2C3CCc4cc(O)ccc4C3CCC12C (centres undefined) 3.03% [at 28.7 µM]
CN(C)CCCOC1C(C(O)CO)OC2OC(C)(C)O[C@@H]21 (some centres undefined) 5.32% [at 28.7 µM]

Potency, active:
COc1ccc2cc1Oc1ccc(cc1)CC1c3c(cc4c(c3Oc3cc5c(cc3OC)CCN(C)C5C2)OCO4)CCN1C (centres undefined) 8.91 µM
COc1cc(C2c3cc4c(cc3C(O[C@@H]3OC5COC(c6cccs6)OC5C(O)C3O)C3COC(=O)C23)OCO4)cc(OC)c1O (some centres undefined) 1.12 µM

Each compound was assayed on CP256 in the same assay as above. Settings: P. falciparum in erythrocytes, SYBR Green DNA, 72 h; series mostly up to 12.8 µM; activity, negative = inhibition: at the top concentration.
How it was run: as §1

activity, negative = inhibition, inactive:
CCC(C)C(=O)OC1CCC=C2C=CC(C)C(CCC3CC(O)CC(=O)O3)[C@@H]21 (some centres undefined) 9.73% [at 28.7 µM]
C[C@]1(c2ccccc2)OC(C(=O)O)=CC1=O 5.8% [at 28.7 µM]
OCC1OC([S-])[C@H](O)C(O)C1O.[Au+] (some centres undefined) 0.22% [at 28.7 µM]
COC(=O)N/N=C/C1=C[N+](=O)c2ccccc2[N+]1=O 6.62% [at 28.7 µM]
CN1CC(=O)N=C1N 4.87% [at 28.7 µM]
CNC1CC(N)[C@H](O)[C@@H](O[C@@H]2OC(CO)C3OC4(OC(C(N)CO)C(O)C(O)C4O)O[C@@H]3[C@H]2O)C1O (some centres undefined) -0.168% [at 28.7 µM]
CC(=O)N[C@@H]1C(O)OC(CO)C(O)C1O (some centres undefined) -0.223% [at 28.7 µM]
CCC(CCC(C)C1CCC2C3CC=C4CC(O)CC[C@@]4(C)C3CC[C@@]12C)C(C)C (some centres undefined) 11.4% [at 28.7 µM]
O=C1OC(CO)C(O)C(O)C1O (centres undefined) -0.0013% [at 28.7 µM]
CCCC(=O)O[C@]1(C(=O)CO)CCC2[C@@H]3CCC4=CC(=O)CC[C@]4(C)C3C(O)C[C@]21C (some centres undefined) 0.577% [at 28.7 µM]
COC(=O)C(Cc1ccccc1)NC(=O)C(N)CC(=O)O (stereo not drawn) (H-Asp-Phe-OMe; configuration not given here) 2.61% [at 28.7 µM]
CC[C@@]12CCCN3CCc4c(n(c5ccccc45)[C@](O)(C(=O)OC)C1)C32 (some centres undefined) 3.38% [at 28.7 µM]
CC1(C)SC2C(N3C(=O)C(c4ccccc4)NC3(C)C)C(=O)N2C1C(=O)O (centres undefined) 6.83% [at 28.7 µM]
CC1CCC(C(C)C)C(=O)C1 (centres undefined) 6.06% [at 28.7 µM]
CC(=O)N[C@H](CC(C)C)C(=O)O 12.1% [at 28.7 µM]
CC(C)C1CCC(C(=O)NC(Cc2ccccc2)C(=O)O)CC1 (centres undefined) -15.1% [at 28.7 µM]
COc1ccc2cc(C(C)CO)ccc2c1 (centres undefined) 10.7% [at 28.7 µM]
CNC1C(OC2C(O[C@@H]3C(O)C(O)[C@@H](N=C(N)N)C(O)C3N=C(N)N)OC(C)[C@@]2(O)CO)OC(CO)C(O)C1O (some centres undefined) 5.64% [at 28.7 µM]
CC1C2CCC3C4CC=C5CC(N(C)C)CC[C@@]5(C)C4CC[C@@]32CN1C (some centres undefined) 4.48% [at 28.7 µM]
C[C@]12C=CC(=O)C=C1CCC1C2C(O)C[C@]2(C)C1CC[C@]2(O)C(=O)CO (some centres undefined) -16.7% [at 28.7 µM]
COc1ccc2c(c1)N(C[C@@H](C)CN(C)C)c1ccccc1S2 -11.1%
CCOC(=O)C1=CC(OC(CC)CC)C(NC(C)=O)C(N)C1 (centres undefined) -16.4% [at 28.7 µM]
CN(C)CCc1c[nH]c2ccc(CC3COC(=O)N3)cc12 (centres undefined) 1.92% [at 28.7 µM]
NCC1CCC(N)C(O[C@@H]2C(O)[C@H](O[C@H]3OC(CO)C(O)C(N)C3O)[C@@H](N)C[C@H]2N)O1 (some centres undefined) 9.93% [at 28.7 µM]

Potency, active:
COC1C=CO[C@@]2(C)Oc3c(C)c(O)c4c(O)c(c(C=NN5CCN(C)CC5)c(O)c4c3C2=O)NC(=O)/C(C)=C\C=CC(C)C(O)[C@@H](C)C(O)C(C)[C@H](OC(C)=O)C1C (some centres undefined) 3.55 µM
COc1ccc(CC(N)C(=O)NC2C(CO)OC(n3cnc4c(N(C)C)ncnc43)C2O)cc1 (centres undefined) 1 µM
COc1ccc2cc1Oc1ccc(cc1)CC1c3c(cc4c(c3Oc3cc5c(cc3OC)CCN(C)C5C2)OCO4)CCN1C (centres undefined) 10 µM
